# Data from PubChem BioAssay (NCI).
# This is part of a sample that, as a whole, favours compounds with a hit. Of some 83,000 tested, about 20% had one in any assay.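 How to read the values: 0–100, growth inhibition (40 = 60% inhibited); 0, no net growth; -100 to 0, cell death (-40 = 40% of starting cells died; -100 = all dead).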 Activity calls are given as the source filed them. The calls were made as follows: active = growth percent below 10; inactive = the rest.
# Tested on: SK-OV-3 ovarian
# Test: NCI-60 one-dose screen, 48 h (100 = growth as untreated, 0 = no growth, -100 = all killed)
# Details: 10 µM
row,SMILES,growth
1,CCCCOC(OCCCC)c1ccccc1,115% (inactive)
2,O=C(O)c1cccc([N+](=O)[O-])c1O,98.4% (inactive)
3,O=C1c2ccccc2C(=O)N1OCc1ccccc1,99.2% (inactive)
4,C[C@@H](c1ccccc1)[C@@H](C(=O)O)c1ccccc1,100% (inactive)
5,CC1=CC(C)(C)NC(=S)N1c1ccc(S(=O)(=O)O)c2cccc(S(=O)(=O)O)c12,115% (inactive)
6,CC(=O)OC(OC(C)=O)C1CCCO1 (stereo not drawn),105% (inactive)
7,c1ccc2c(N3CCCCC3)ncnc2c1,94% (inactive)
8,S=c1nn[nH]c2ccccc12,99.8% (inactive)
9,O=[N+]([O-])c1ccc(Sc2ccncn2)c([N+](=O)[O-])c1,102% (inactive)
10,O=c1[nH]c(O)c(/C=C2/C=Nc3ccccc32)[nH]1,112% (inactive)
11,CC1OC(Oc2c(-c3ccc(O)c(O)c3)oc3cc(O)cc(O)c3c2=O)C(O)C(O)C1O (stereo not drawn),108% (inactive)
12,Cc1ccc(O)c(C(=O)c2ccccc2)c1,119% (inactive)
13,OCC1OC(OC2C(O)C(CO)OC2(CO)OC2OC(CO)C(O)C(O)C2O)C(O)C(O)C1O (stereo not drawn),108% (inactive)
14,C[N+](C)(C)C(=O)c1ccccc1,104% (inactive)
15,O=[N+]([O-])c1ccc(Cl)c(S(=O)(=O)O)c1,110% (inactive)
16,Cc1cc2ccccc2c(O)c1C#N,89.4% (inactive)
17,COc1ncnc2c1cnn2C,104% (inactive)
18,NC(C(=O)O)c1ccc([N+](=O)[O-])cc1 (stereo not drawn),96.4% (inactive)
19,CC(O)COc1ccc(-c2ccccc2)cc1 (stereo not drawn),105% (inactive)
20,C1CNC(C2=NCCN2)=N1,104% (inactive)

row,SMILES,growth
1,CN(C)C(C)(C)CC(C)(C)C,109% (inactive)
2,O=[N+]([O-])c1ccc(S(=O)(=O)NN=C2CCCCC2)cc1,100% (inactive)
3,C[C@]12CC[C@@H]3c4ccc(OCC(=O)O)cc4CC[C@H]3[C@@H]1CCC2=O,115% (inactive)
4,Nc1ncnc2[nH]ncc12,2.06% (active)
5,CCCNc1ccc(C2=NCCCN2)cc1,107% (inactive)
6,O=C(N/N=C/c1ccccc1O)Nc1nn[nH]n1,113% (inactive)
7,Cc1ccc(CCCC(=O)O)c(C)c1,97.7% (inactive)
8,CC(=O)c1cc2c(cc1F)C(C)(C)CCC2(C)C,105% (inactive)
9,CN(c1ccccc1)c1ncnc2c1ncn2C,105% (inactive)
10,CCCCC1(CC)COC(CCC)OC1 (stereo not drawn),104% (inactive)
11,COc1cc2c3cc1Oc1c(OC)c(OC)cc4c1C(Cc1ccc(O)c(c1)Oc1ccc(cc1)CC3N(C)CC2)N(C)CC4 (stereo not drawn),43% (inactive)
12,CCC(C#N)(CC)c1ccccc1,102% (inactive)
13,FC(F)(F)c1ccc2c(c1)N(CCCN1CCN(C3CC3)CC1)c1ccccc1S2,83.9% (inactive)
14,CC1NC(=O)NC1CCCCCC(=O)O (stereo not drawn),109% (inactive)
15,COS(=O)(=O)c1ccc(Br)cc1,104% (inactive)
16,O=[N+]([O-])c1cccc(N=Nc2ccc(O)cc2O)c1,101% (inactive)
17,Cc1cc(OCCO)cc(C)c1Cl,117% (inactive)
18,Cc1cc(O)ccc1O,112% (inactive)
19,CCOc1ccc(Br)cc1/C=N\N=C\c1cc(Br)ccc1OCC,117% (inactive)

# Tested on: IGROV1 ovarian
# Test: as above
# Details: 10 µM
row,SMILES,growth
1,CCCCOC(OCCCC)c1ccccc1,115% (inactive)
2,O=C(O)c1cccc([N+](=O)[O-])c1O,94.4% (inactive)
3,O=C1c2ccccc2C(=O)N1OCc1ccccc1,94.4% (inactive)
4,C[C@@H](c1ccccc1)[C@@H](C(=O)O)c1ccccc1,111% (inactive)
5,CC1=CC(C)(C)NC(=S)N1c1ccc(S(=O)(=O)O)c2cccc(S(=O)(=O)O)c12,95.9% (inactive)
6,CC(=O)OC(OC(C)=O)C1CCCO1 (stereo not drawn),110% (inactive)
7,c1ccc2c(N3CCCCC3)ncnc2c1,96% (inactive)
8,S=c1nn[nH]c2ccccc12,97.7% (inactive)
9,O=[N+]([O-])c1ccc(Sc2ccncn2)c([N+](=O)[O-])c1,83% (inactive)
10,O=c1[nH]c(O)c(/C=C2/C=Nc3ccccc32)[nH]1,93.8% (inactive)
11,CC1OC(Oc2c(-c3ccc(O)c(O)c3)oc3cc(O)cc(O)c3c2=O)C(O)C(O)C1O (stereo not drawn),107% (inactive)
12,Cc1ccc(O)c(C(=O)c2ccccc2)c1,113% (inactive)
13,OCC1OC(OC2C(O)C(CO)OC2(CO)OC2OC(CO)C(O)C(O)C2O)C(O)C(O)C1O (stereo not drawn),123% (inactive)
14,C[N+](C)(C)C(=O)c1ccccc1,115% (inactive)
15,O=[N+]([O-])c1ccc(Cl)c(S(=O)(=O)O)c1,123% (inactive)
16,Cc1cc2ccccc2c(O)c1C#N,114% (inactive)
17,COc1ncnc2c1cnn2C,110% (inactive)
18,NC(C(=O)O)c1ccc([N+](=O)[O-])cc1 (stereo not drawn),109% (inactive)
19,CC(O)COc1ccc(-c2ccccc2)cc1 (stereo not drawn),115% (inactive)
20,C1CNC(C2=NCCN2)=N1,107% (inactive)

row,SMILES,growth
1,CN(C)C(C)(C)CC(C)(C)C,106% (inactive)
2,O=[N+]([O-])c1ccc(S(=O)(=O)NN=C2CCCCC2)cc1,103% (inactive)
3,C[C@]12CC[C@@H]3c4ccc(OCC(=O)O)cc4CC[C@H]3[C@@H]1CCC2=O,107% (inactive)
4,Nc1ncnc2[nH]ncc12,6.63% (active)
5,CCCNc1ccc(C2=NCCCN2)cc1,86% (inactive)
6,O=C(N/N=C/c1ccccc1O)Nc1nn[nH]n1,111% (inactive)
7,Cc1ccc(CCCC(=O)O)c(C)c1,108% (inactive)
8,CC(=O)c1cc2c(cc1F)C(C)(C)CCC2(C)C,101% (inactive)
9,CN(c1ccccc1)c1ncnc2c1ncn2C,118% (inactive)
10,CCCCC1(CC)COC(CCC)OC1 (stereo not drawn),129% (inactive)
11,COc1cc2c3cc1Oc1c(OC)c(OC)cc4c1C(Cc1ccc(O)c(c1)Oc1ccc(cc1)CC3N(C)CC2)N(C)CC4 (stereo not drawn),13.7% (inactive)
12,CCC(C#N)(CC)c1ccccc1,112% (inactive)
13,FC(F)(F)c1ccc2c(c1)N(CCCN1CCN(C3CC3)CC1)c1ccccc1S2,50.2% (inactive)
14,CC1NC(=O)NC1CCCCCC(=O)O (stereo not drawn),125% (inactive)
15,COS(=O)(=O)c1ccc(Br)cc1,118% (inactive)
16,O=[N+]([O-])c1cccc(N=Nc2ccc(O)cc2O)c1,83.6% (inactive)
17,Cc1cc(OCCO)cc(C)c1Cl,113% (inactive)
18,Cc1cc(O)ccc1O,114% (inactive)
19,CCOc1ccc(Br)cc1/C=N\N=C\c1cc(Br)ccc1OCC,103% (inactive)
